# Residue numbers refer to the chain shown, from its start.
# Experiments:
# Test in all cases: yeast three-hybrid, YBZ-1, SC-Leu-His + 0.5 mM 3-AT, 4 days
# Conditions in all cases: tags: N-Gal4 AD-HA kept; label: inside an RPR1-promoter hybrid RNA with tandem MS2 sites; ssRNA
# [1] = target: PUM1 PUF domain R8-GFK (Homo sapiens, UniProt Q14671 828-1176, N1122G;Y1123F;Q1126K)
# Procedure, shortened: (§1)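 Each repeat of the Pumilio-1 PUF domain was randomized at its three base-contacting residues, and these libraries were co-expressed from a centromeric plasmid with matching RNA elements in strain YBZ-1. After four days on SC-Leu (input) or SC-Leu-His + 0.5 mM 3-AT (selection), the repeat regions were PCR-amplified and Illumina-sequenced. The interaction score compares variant frequency between input and selection as a log change, computed in log2 with a pseudocount of 1 for absent variants.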
# [2] = target: PUM1 PUF domain R8-SWE (Homo sapiens, UniProt Q14671 828-1176, N1122S;Y1123W;Q1126E)
# Procedure, shortened: as §1
# [3] = target: T1, PUM1 PUF domain R6-HFV (Homo sapiens, UniProt Q14671 828-1176, N1043H;Y1044F;Q1047V)
# T1 sequence: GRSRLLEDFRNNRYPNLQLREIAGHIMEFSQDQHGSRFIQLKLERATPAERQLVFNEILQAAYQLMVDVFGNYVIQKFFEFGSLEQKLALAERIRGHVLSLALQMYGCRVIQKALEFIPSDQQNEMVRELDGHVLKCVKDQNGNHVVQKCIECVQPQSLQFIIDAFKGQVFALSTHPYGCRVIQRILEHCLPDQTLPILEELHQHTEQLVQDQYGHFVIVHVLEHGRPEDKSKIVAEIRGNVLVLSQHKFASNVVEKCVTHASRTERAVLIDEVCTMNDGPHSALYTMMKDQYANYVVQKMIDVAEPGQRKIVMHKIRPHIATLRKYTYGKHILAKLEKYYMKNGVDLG
# Procedure, shortened: as §1
# [4] = target: PUM1 PUF domain R5-RFI (Homo sapiens, UniProt Q14671 828-1176, C1007R;R1008F;Q1011I)
# Procedure, shortened: as §1
# [5] = target: PUM1 PUF domain R4-VMC (Homo sapiens, UniProt Q14671 828-1176, N971V;H972M;Q975C)
# Procedure, shortened: as §1
# [6] = target: PUM1 PUF domain R5-RYT (Homo sapiens, UniProt Q14671 828-1176, C1007R;R1008Y;Q1011T)
# Procedure, shortened: as §1
# [7] = target: T2, PUM1 PUF domain R6-MYL (Homo sapiens, UniProt Q14671 828-1176, N1043M;Q1047L)
# T2 sequence: T1 sequence with H216M, F217Y, V220L
# Procedure, shortened: as §1
# [8] = target: PUM1 PUF domain R4-LHW (Homo sapiens, UniProt Q14671 828-1176, N971L;Q975W)
# Procedure, shortened: as §1
# [9] = target: T3, PUM1 PUF domain R6-KFS (Homo sapiens, UniProt Q14671 828-1176, N1043K;Y1044F;Q1047S)
# T3 sequence: T1 sequence with H216K, V220S
# Procedure, shortened: as §1
# [10] = target: PUM1 PUF domain R2-AWH (Homo sapiens, UniProt Q14671 828-1176, N899A;Y900W;Q903H)
# Procedure, shortened: as §1
# [11] = target: PUM1 PUF domain R2-LFA (Homo sapiens, UniProt Q14671 828-1176, N899L;Y900F;Q903A)
# Procedure, shortened: as §1
# [12] = target: PUM1 PUF domain R4-VNV (Homo sapiens, UniProt Q14671 828-1176, N971V;H972N;Q975V)
# Procedure, shortened: as §1
# [13] = target: PUM1 PUF domain R1-KAV (Homo sapiens, UniProt Q14671 828-1176, S863K;R864A;Q867V)
# Procedure, shortened: as §1
# [14] = target: T4, PUM1 PUF domain R6-VYH (Homo sapiens, UniProt Q14671 828-1176, N1043V;Q1047H)
# T4 sequence: T1 sequence with H216V, F217Y, V220H
# Procedure, shortened: as §1
# [15] = target: PUM1 PUF domain R5-GKH (Homo sapiens, UniProt Q14671 828-1176, C1007G;R1008K;Q1011H)
# Procedure, shortened: as §1
# [16] = target: PUM1 PUF domain R5-NDG (Homo sapiens, UniProt Q14671 828-1176, C1007N;R1008D;Q1011G)
# Procedure, shortened: as §1
# [17] = target: PUM1 PUF domain R4-EHA (Homo sapiens, UniProt Q14671 828-1176, N971E;Q975A)
# Procedure, shortened: as §1
# [18] = target: T5, PUM1 PUF domain R6-SWD R7-NPG (Homo sapiens, UniProt Q14671 828-1176, N1043S;Y1044W;Q1047D;S1079N;N1080P;E1083G)
# T5 sequence: T1 sequence with H216S, F217W, V220D, S252N, N253P, E256G
# Procedure, shortened: as §1
# [19] = target: PUM1 PUF domain R3-RAA (Homo sapiens, UniProt Q14671 828-1176, C935R;R936A;Q939A)
# Procedure, shortened: as §1
sequence,measurement,setting,value
GGCUAGAACUAGUGGAUCCCCCGGCGCCCGGCGGCUCGAGCCCGGGUAAGCGUAAAUAGUCUGCAUGCCGCCGGGCGCCAUGCCUGCAGGUCGACUCUAGAAAACAUG,binding signal,[1],3.45 log2 enrichment (interaction score)
same,binding signal,[2],2.43 log2 enrichment (interaction score)
GGCUAGAACUAGUGGAUCCCCCGGCGCCCGGCGGCUCGAGCCCGGGUAAGUGUAAAUAGUCUGCAUGCCGCCGGGCGCCAUGCCUGCAGGUCGACUCUAGAAAACAUG,binding signal,[3],2.51 log2 enrichment (interaction score)
same,binding signal,[4],3.37 log2 enrichment (interaction score)
same,binding signal,[5],2.72 log2 enrichment (interaction score)
same,binding signal,[6],1.24 log2 enrichment (interaction score)
same,binding signal,[7],4.67 log2 enrichment (interaction score)
same,binding signal,[8],3.75 log2 enrichment (interaction score)
same,binding signal,[9],3.11 log2 enrichment (interaction score)
GGCUAGAACUAGUGGAUCCCCCGGCGCCCGGCGGCUCGAGCCCGGGUAAGUGUAAAAAGUCUGCAUGCCGCCGGGCGCCAUGCCUGCAGGUCGACUCUAGAAAACAUG,binding signal,[10],2.3 log2 enrichment (interaction score)
same,binding signal,[11],3.68 log2 enrichment (interaction score)
GGCUAGAACUAGUGGAUCCCCCGGCGCCCGGCGGCUCGAGCCCGGGUAAGUGUGAAUAGUCUGCAUGCCGCCGGGCGCCAUGCCUGCAGGUCGACUCUAGAAAACAUG,binding signal,[4],3.33 log2 enrichment (interaction score)
GGCUAGAACUAGUGGAUCCCCCGGCGCCCGGCGGCUCGAGCCCGGGUAAGUGUACAUAGUCUGCAUGCCGCCGGGCGCCAUGCCUGCAGGUCGACUCUAGAAAACAUG,binding signal,[5],2.94 log2 enrichment (interaction score)
same,binding signal,[12],2.33 log2 enrichment (interaction score)
GGCUAGAACUAGUGGAUCCCCCGGCGCCCGGCGGCUCGAGCCCGGGUAAGUGUAAAUUGUCUGCAUGCCGCCGGGCGCCAUGCCUGCAGGUCGACUCUAGAAAACAUG,binding signal,[13],2.36 log2 enrichment (interaction score)
GGCUAGAACUAGUGGAUCCCCCGGCGCCCGGCGGCUCGAGCCCGGGUAAGUGAAAAUAGUCUGCAUGCCGCCGGGCGCCAUGCCUGCAGGUCGACUCUAGAAAACAUG,binding signal,[14],5.62 log2 enrichment (interaction score)
GGCUAGAACUAGUGGAUCCCCCGGCGCCCGGCGGCUCGAGCCCGGGUAAGUGUUAAUAGUCUGCAUGCCGCCGGGCGCCAUGCCUGCAGGUCGACUCUAGAAAACAUG,binding signal,[15],3.15 log2 enrichment (interaction score)
same,binding signal,[6],3.93 log2 enrichment (interaction score)
same,binding signal,[16],3.34 log2 enrichment (interaction score)
GGCUAGAACUAGUGGAUCCCCCGGCGCCCGGCGGCUCGAGCCCGGGUAAGUGUAUAUAGUCUGCAUGCCGCCGGGCGCCAUGCCUGCAGGUCGACUCUAGAAAACAUG,binding signal,[17],2.96 log2 enrichment (interaction score)
GGCUAGAACUAGUGGAUCCCCCGGCGCCCGGCGGCUCGAGCCCGGGUAAGUUGAAAUAGUCUGCAUGCCGCCGGGCGCCAUGCCUGCAGGUCGACUCUAGAAAACAUG,binding signal,[18],5.9 log2 enrichment (interaction score)
GGCUAGAACUAGUGGAUCCCCCGGCGCCCGGCGGCUCGAGCCCGGGUAAGUGUAAUUAGUCUGCAUGCCGCCGGGCGCCAUGCCUGCAGGUCGACUCUAGAAAACAUG,binding signal,[19],3.66 log2 enrichment (interaction score)

# Reference: paper PMC8384837, “Expanding the binding specificity for RNA recognition by a PUF domain”
